FBPA Giardia inh = qHTS Assay for Inhibitors of Fructose-1,6-bisphosphate Aldolase from Giardia Lamblia; A8B2U2; purified Giardia FBPA; Potency, µM (titrated, usually from 59.6 µM), actives largely listed as inhibitors; 290,000 tested, 0.71% active; AID 2451, 2010; note: nearly all actives have a fitted effect of over 55% in size
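40 nM FBPA preincubated 10 min at RT with compound (up to 57.5 uM final), then substrate plus GAPDH/TPI/NAD/arsenate coupling and diaphorase/resazurin added. Fluorescence read after 20 min at RT, 525/598 nm.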
Cycloheximide cs = Cycloheximide Counterscreen for Small Molecule Inhibitors of Shiga Toxin | AID 2314, 2010 | cell reporter, cycloheximide protein synthesis inhibition counterscreen | max response, % | 300,000 tested, 12% active; in the data active = max response mostly above about 13%, no sharp cut-off; inactive = mostly below about 14%; note: read at 38.3 µM for the half of the compounds with a filed dose
LmPK inh = qHTS Assay for Inhibitors of Leishmania Mexicana Pyruvate Kinase (LmPK); Q27686; purified LmPK, Kinase-Glo ATP luminescence, 1 h; Potency, µM (series often up to 57.5 µM), hits mostly inhibitors; 290,000 tested, 0.37% active; AID 1721, 2009
Target sequence (Q27686 whole entry, looked up): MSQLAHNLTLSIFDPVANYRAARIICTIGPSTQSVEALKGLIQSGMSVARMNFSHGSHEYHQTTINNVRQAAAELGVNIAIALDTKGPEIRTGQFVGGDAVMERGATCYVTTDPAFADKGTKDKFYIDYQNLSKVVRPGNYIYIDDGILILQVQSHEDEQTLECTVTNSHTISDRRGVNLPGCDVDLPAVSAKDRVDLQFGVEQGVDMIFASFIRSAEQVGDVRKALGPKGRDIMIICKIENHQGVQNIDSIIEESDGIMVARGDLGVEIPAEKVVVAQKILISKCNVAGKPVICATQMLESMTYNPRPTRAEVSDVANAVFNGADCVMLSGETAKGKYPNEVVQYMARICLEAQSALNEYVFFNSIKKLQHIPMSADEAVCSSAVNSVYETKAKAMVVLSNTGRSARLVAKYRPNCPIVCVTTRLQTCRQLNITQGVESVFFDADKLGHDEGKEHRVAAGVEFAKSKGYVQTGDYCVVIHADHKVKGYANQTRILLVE
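Pyruvate kinase activity monitored as ATP production (luciferase luminescence). Conditions: 0.1 nM enzyme, 0.5 mM PEP, 0.1 mM ADP, 1 h, RT; normalized against uninhibited and no-enzyme wells.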
Shiga inhibitor = A qHTS for Small Molecule Inhibitors of Shiga Toxin; 290,000 tested, 9.2% active; AID 2315, 2010; inhibition, % at 38.7 µM; Vero cells, Shiga toxin protein synthesis inhibition reporter; in the data active = inhibition mostly above about 28%, no sharp cut-off; inactive = mostly below about 43%
RE007 growth inh = qHTS Assay for Inhibitors of the HIV-1 protein Vpr; S. pombe RE007 Vpr strain, BacTiter-Glo ATP luminescence, 24 h; Potency, µM (titrated, usually from 92.2 µM), actives largely listed as inhibitors; 360,000 tested, 0.21% active; AID 651644, 2012; active = well fitted falling curve with a large enough effect; inconclusive = small, poorly fitted or top-dose-only effect; inactive = no such curve, though single readings can be large or run the other way; note: nearly all actives have a fitted effect of over 50% in size
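Fission yeast RE007 carrying one integrated HIV-1 vpr copy, seeded at OD 0.01 in PMG+AL medium with 23 nL pinned compound. Grown 24 h at 30 degrees; viability read by BacTiter-Glo luminescence after 5 min.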
TbPYK inhibitor = qHTS of Trypanosoma Brucei Inhibitors. pyruvate kinase (Trypanosoma brucei), Q57TT1. Potency, µM (top dose mostly 76.8 µM), hits mostly inhibitors. TbPYK enzyme, Kinase-Glo Plus ATP luminescence, 45 min. 410,000 tested, 0.12% active. AID 624173, 2012; note: nearly all actives have a fitted effect of over 50% in size
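Luminescence from Kinase-Glo Plus, added after a 45-minute room-temperature reaction, served as the end-point read-out. The enzyme and substrate were preincubated with compound before ADP (130 uM final) initiated turnover. Concentration-effect curves came from normalized qHTS data.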
Each line names hits and unclear results; the compound was inactive in the other large screens. The entries come from a sample that favours hits as a whole. Unless noted, calls come from the whole dose curve; as a rule, active = well fitted curve in the direction sought with a large enough effect; inconclusive = small, poorly fitted or top-dose-only effect, or another doubt; inactive = no such curve, though single readings can be large; an effect the other way counts as inactive or inconclusive.

Nc1c(Cl)ncnc1NCc1cccnc1	none
CCOC(=O)CSc1nc(N)c2c3c(sc2n1)CCCC3	Cycloheximide cs 25.1
Cc1ccc(NC(=O)C2(C)Cc3ccccc3C(=O)O2)c(C)c1 (configuration not stated)	none (no result: FBPA Giardia inh, Cycloheximide cs, LmPK inh, Shiga inhibitor, RE007 growth inh)
C#CCn1c(=NC(=O)c2ccc(Br)s2)sc2cc(NC(C)=O)ccc21	none
O=C(Nc1ccn(Cc2ccccc2F)n1)c1ccc(COc2ccccc2Cl)cc1	none
O=C(Nc1ccc(-c2cn3c(n2)SCC3)cc1)c1ccc2ccccc2n1	Cycloheximide cs 50, Shiga inhibitor 48
O=C(O)c1ccc(N/N=C/c2cccc3nccnc23)cc1	Cycloheximide cs 27, Shiga inhibitor 45
CN(Cc1ccc2nonc2c1)Cc1nc(CC2CC2)no1	none
N#Cc1c(NC(=O)c2cnccn2)sc2c1CCCC2	FBPA Giardia inh inconclusive, Cycloheximide cs 66.3, Shiga inhibitor 74.6
c1ccc(OCc2ccc(CCCN3CCOCC3)cc2)cc1	Cycloheximide cs 26, Shiga inhibitor 28 (no result: FBPA Giardia inh)
COC(=O)C1=C(C)NC(C)=C(C(=O)OCCCN2CCC(c3ccccc3)(c3ccccc3)CC2)[C@H]1c1cccc([N+](=O)[O-])c1	none (no result: Cycloheximide cs, LmPK inh, Shiga inhibitor, RE007 growth inh, TbPYK inhibitor)
C[C@H](NC(N)=O)C(=O)Nc1ccc(OCc2ccccc2)cc1	Cycloheximide cs 59
CC1(C)Cc2nc3scc(NC(=O)c4ccccc4)c3cc2CO1	Cycloheximide cs 14.4
COc1ccc(NC(=O)c2ccc(-c3cccc(Cl)c3C)o2)cc1	none (no result: FBPA Giardia inh, Cycloheximide cs, LmPK inh, Shiga inhibitor, RE007 growth inh)
c1ccc(-c2nc3nc4ccccc4nc3n2Cc2ccco2)cc1	Cycloheximide cs 82, Shiga inhibitor 137
CNc1nc(-c2ccc3c(c2)CCN3C(=O)c2ccccc2F)c(C)s1	Cycloheximide cs 18, Shiga inhibitor 61, TbPYK inhibitor inconclusive
CC(C)(C)NC(=O)[C@@H]1CC[C@@H]2[C@@H]3CC[C@@H]4NC(=O)C=C[C@@]4(C)[C@H]3CC[C@]21C	none (no result: Cycloheximide cs, LmPK inh, Shiga inhibitor, RE007 growth inh)
CCSc1nnc2c(n1)OC(c1ccc(C)s1)Nc1ccccc1-2 (configuration not stated)	none (no result: FBPA Giardia inh, Cycloheximide cs, LmPK inh, Shiga inhibitor, RE007 growth inh)
CC(NC(=O)c1sc2ccccc2c1Cl)C1CCCO1 (configuration not stated)	Cycloheximide cs 36
Cc1ccc2oc(-c3ccccc3)nc2c1	Cycloheximide cs 45, LmPK inh 16µM, Shiga inhibitor 70
CC1=C(C(=O)Nc2cc(Cl)ccc2C)C(c2ccccc2F)n2ncnc2N1 (configuration not stated)	none (no result: FBPA Giardia inh, Cycloheximide cs, LmPK inh, Shiga inhibitor, RE007 growth inh)
Cc1ccc(NC(=O)CSc2nc3ccccc3n2CC(=O)N2CCC(C)CC2)cc1C	none (no result: FBPA Giardia inh, Cycloheximide cs, LmPK inh, Shiga inhibitor, RE007 growth inh)
CCN(C(=O)Cn1c(=O)n(CCCS(=O)(=O)C2CCCCC2)c(=O)c2ccccc21)c1cccc(C)c1	none (no result: FBPA Giardia inh, Cycloheximide cs, LmPK inh, Shiga inhibitor, RE007 growth inh)
CC(C)(C)OC(=O)NCC1CCN(S(=O)(=O)Cc2ccccc2)CC1	none
CCOC(=O)CNC(=O)Cn1cnc2c(oc3ccccc32)c1=O	Cycloheximide cs 34.2
O=c1cc(-c2ccc(F)cc2)oc2ccccc12	none (no result: FBPA Giardia inh, Cycloheximide cs, LmPK inh, Shiga inhibitor)
CCc1sc(C(=O)N2CCc3ccccc32)cc1C	Cycloheximide cs 66.1, LmPK inh 25.1µM, Shiga inhibitor 102.3
CNC(=O)CO/N=C/c1ccc(N(C)C)cc1	Cycloheximide cs 21.6, Shiga inhibitor 28.9
Cc1nnc(SCc2nnc(-c3cccs3)o2)n1Cc1ccccc1	none
O=[N+]([O-])c1ccc(CN2CCCCCC2)cc1	FBPA Giardia inh inconclusive
CCS(=O)(=O)N1CCc2cc(C(=O)N3CCN(c4ccc(OC)cc4)CC3)ccc21	none (no result: FBPA Giardia inh, Cycloheximide cs, LmPK inh, Shiga inhibitor, RE007 growth inh)
CC(C)(C)Nc1ncnc2c1cnn2-c1ccccc1	Cycloheximide cs 57, Shiga inhibitor 96
COCCN(C(=O)c1ccco1)c1nnc(-c2ccc(F)cc2)s1	Cycloheximide cs 23
CCC(=O)Nc1ccccc1-c1nc2ccccc2n(CC(=O)c2ccc(C)cc2)c1=O	none (no result: FBPA Giardia inh, Cycloheximide cs, LmPK inh, Shiga inhibitor, RE007 growth inh)
CCN(C(=O)c1cc2c(=O)oc3ccc(C)cc3c2s1)c1ccccc1F	none (no result: FBPA Giardia inh, Cycloheximide cs, LmPK inh, Shiga inhibitor, RE007 growth inh)
CC(C)NCCCOc1ccc(Cl)cc1Br	FBPA Giardia inh inconclusive, Cycloheximide cs 31, Shiga inhibitor 36
COCCNC(=O)c1ccc2c(c1)ncn2-c1ccc(F)c(F)c1	Cycloheximide cs 17
Cc1cc(NC(=O)CN2CCCCCCC2)no1	none
O=C(N/N=C/C1CC2CCC1C2)c1c[nH]c2ccccc12 (configuration not stated)	Cycloheximide cs 23
COc1ccc(/C=C/C2=NC(=C\N(C)C)/C(=O)O2)cc1	Cycloheximide cs 43, Shiga inhibitor 107
Cc1cccc(Nc2ncnc3c2cnn3C)c1C	none (no result: FBPA Giardia inh, Cycloheximide cs, LmPK inh, Shiga inhibitor, RE007 growth inh)
CN(C(=S)NC(=O)c1ccc(Br)o1)c1ccccc1	Shiga inhibitor 30
O=C(CSc1nc2ncccc2[nH]1)c1ccc(F)cc1	Cycloheximide cs 43
O=C(Nc1ccc(-c2nc3ccccc3[nH]2)cc1)c1ccco1	Cycloheximide cs 43, LmPK inh inconclusive, Shiga inhibitor 109
CCCN(CCC)C(=O)c1cc2c(=O)n3cccc(C)c3nc2s1	none
O=C(Cc1nc2ccccc2[nH]1)N/N=C/c1ccccc1	none
c1ccc(COc2ccc(OCCOCCn3cncn3)cc2)cc1	Cycloheximide cs 57, Shiga inhibitor 80
O=C(CSC1=NCCS1)N1CCc2ccccc21	Cycloheximide cs 41, Shiga inhibitor 178
O=C(CS(=O)(=O)c1ccccc1)Nc1ccc(Cl)cn1	Shiga inhibitor 67.0 (no result: FBPA Giardia inh)
